PubChem BioAssay (NCI)
Compounds without any hit were thinned out: in the full panel of roughly 83,000, 20% have a hit.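 Negative percent growth values reflect cell death: -40 means 40% of the cells present at the start died, and -100 means all died.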 A number with no mark means an inactive call. The source made the active and inactive calls. How the source made its calls: active means growth percent below 10; inactive means the rest.

Experiments:
Assay in all cases: NCI-60 one-dose screen, 48 h (100 = growth as untreated, 0 = no growth, -100 = all killed)
Details in all cases: 10 µM unless noted
SR leukemia = system: SR leukemia
RPMI-8226 leukemia = system: RPMI-8226 leukemia
OVCAR-8 ovarian = system: OVCAR-8 ovarian
OVCAR-5 ovarian = system: OVCAR-5 ovarian
OVCAR-4 ovarian = system: OVCAR-4 ovarian
SK-OV-3 ovarian = system: SK-OV-3 ovarian
IGROV1 ovarian = system: IGROV1 ovarian
OVCAR-3 ovarian = system: OVCAR-3 ovarian
HS 578T breast = system: HS 578T breast
NCI/ADR-RES ovarian = system: NCI/ADR-RES ovarian
T-47D breast = system: T-47D breast
BT-549 breast = system: BT-549 breast
MDA-MB-435 melanoma = system: MDA-MB-435 melanoma
SW-620 colon = system: SW-620 colon
MCF7 breast = system: MCF7 breast
HCT-116 colon = system: HCT-116 colon
HCC-2998 colon = system: HCC-2998 colon
KM12 colon = system: KM12 colon

Compound	growth (SR leukemia)	growth (RPMI-8226 leukemia)	growth (OVCAR-8 ovarian)	growth (OVCAR-5 ovarian)	growth (OVCAR-4 ovarian)	growth (SK-OV-3 ovarian)	growth (IGROV1 ovarian)	growth (OVCAR-3 ovarian)	growth (HS 578T breast)	growth (NCI/ADR-RES ovarian)	growth (T-47D breast)	growth (BT-549 breast)	growth (MDA-MB-435 melanoma)	growth (SW-620 colon)	growth (MCF7 breast)	growth (HCT-116 colon)	growth (HCC-2998 colon)	growth (KM12 colon)
COc1ccc(-c2cc(C(=O)Nc3ccc(Br)cc3)nc3[nH]c(=O)sc23)cc1	65.1%	14.2%	43.1%	84.9%	34.2%	26.7%	25.2%	36.9%	41.6%	40.7%	-0.894% (active)	47%	39.6%	57.1%	24.3%	32.1%	36.1%	34.7%
CC[C@]1(O)C[C@H]2CN(CCc3c([nH]c4ccccc34)C(C(=O)OC)(c3cc4c(cc3OC)N(C)[C@H]3[C@@](O)(C(=O)OC)[C@H](OC(C)=O)[C@]5(CC)[C@@H]6C[C@@H]6CN6CC[C@]43[C@@H]65)C2)C1 (some centres undefined)	-20.5% (active)	42.1%	19.4%	6.6% (active)	29.1%	-11.9% (active)	9.14% (active)	5.03% (active)	43.9%	-3.99% (active)	65.6%	-47.2% (active)	-12.8% (active)	31.6%	4.81% (active)	-22.4% (active)	2.47% (active)	12%
CN(C)c1nc(-c2cccs2)n2nc(-c3ccco3)cc2n1	74.1%	73.2%	96%	99.4%	74.6%	90.2%	81.1%	101%	99.2%	93.5%	53.5%	94%	104%	96.7%	36.3%	91.4%	93.9%	81.4%
CC(=O)OC[C@H]1O[C@@H](n2c(=O)cc(N)[nH]c2=O)C(OC(C)=O)[C@@H]1OC(C)=O (some centres undefined)	106%	103%	99.4%	99.8%	110%	106%	103%	114%	95.7%	103%	96%	92.8%	101%	107%	94.9%	103%	106%	111%
CNC(=O)c1c(NC(=O)c2ccc(C(C)C)cc2)sc2c1CCC(=O)C2	2.8% (active)	-26.2% (active)	11%	-45.9% (active)	-74.3% (active)	-3.87% (active)	-52.7% (active)	-10.8% (active)	19.1%	-7.01% (active)	-36.6% (active)	-11.2% (active)	9.66% (active)	-35.5% (active)	0.569% (active)	-31.2% (active)	-55.3% (active)	-17.9% (active)
COc1ccc(C(=O)OC2C(OC3C(O)COC(O[C@H]4C[C@H]5[C@@H]6CC=C7C[C@@H](O)CC[C@]7(C)[C@H]6CC[C@]5(C)[C@H]4[C@H](C)C(=O)CCC(C)C)C3OC(C)=O)OCC(O)C2O)cc1 (some centres undefined)	-8.55% (active)	-29.1% (active)	19.3%	21.6%	52.1%	-44.1% (active)	28.3%	53.4%	-29.3% (active)	60.1%	2.99% (active)	-8.64% (active)	-47.4% (active)	-57.3% (active)	-30.8% (active)	1.33% (active)	52.9%	24.1%
Cc1ccc(NC(=O)c2cc(NCc3cc(O)ccc3O)ccc2O)cc1	20.3%	20.2%	81.8%	125%	89.1%	98.6%	97.9%	71%	86.4%	95.8%	75.6%	63.8%	106%	106%	75.7%	97%	106%	91%
COc1cc(CN(CCC(O)N2CCCC2=O)Cc2ccc3c(c2)OCO3)cc(OC)c1OC (centres undefined)	86.3%	98.7%	100%	98.5%	108%	102%	95%	105%	103%	103%	96%	101%	103%	108%	96.8%	92.4%	113%	105%
